Holding throughout (assay): PBM; 200 nM protein, PBS
Holding throughout (conditions): dsDNA, one strand shown

Assay [1] addresses PRRX1 (Homo sapiens, UniProt P54821 80-166, F113S).
Assay [2] deals with PRRX1 (Homo sapiens, UniProt P54821 80-166).
The target in assay [3] is T1, SIX6 (Homo sapiens, UniProt O95475 114-200, T165P).
T1 sequence: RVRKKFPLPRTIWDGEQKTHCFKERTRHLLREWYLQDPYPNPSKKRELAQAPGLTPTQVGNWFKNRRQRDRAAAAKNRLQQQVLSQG

Assay [4] concerns the target T2, SIX6 (Homo sapiens, UniProt O95475 114-200, H141N).
T2 sequence: T1 sequence with H28N, P52T

Assay [5] deals with T3, SIX6 (Homo sapiens, UniProt O95475 114-200, T139Q).
T3 sequence: T1 sequence with T26Q, P52T

Assay [6] concerns the target T4, SIX6 (Homo sapiens, UniProt O95475 114-200, T165A).
T4 sequence: T1 sequence with P52A

For assay [7], the target named is T5, SIX6 (Homo sapiens, UniProt O95475 114-200, T165G).
T5 sequence: T1 sequence with P52G

The target of assay [8] is T6, SIX6 (Homo sapiens, UniProt O95475 114-200).
T6 sequence: T1 sequence with P52T

Assay [9] addresses T7, SIX6 (Homo sapiens, UniProt O95475 114-200, T165I).
T7 sequence: T1 sequence with P52I

The target of assay [10] is T8, SIX6 (Homo sapiens, UniProt O95475 114-200, L167V).
T8 sequence: T1 sequence with P52T, L54V

The target of assay [11] is T9, SIX6 (Homo sapiens, UniProt O95475 114-200, L167M).
T9 sequence: T1 sequence with P52T, L54M

Positions count from the first letter of the chain named.

PRRX1 (Homo sapiens, UniProt P54821 80-166, F113S), sequence (P54821 80-166 F113S): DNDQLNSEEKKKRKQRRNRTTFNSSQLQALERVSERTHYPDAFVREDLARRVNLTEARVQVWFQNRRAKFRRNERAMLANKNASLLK
PRRX1 (Homo sapiens, UniProt P54821 80-166), sequence (P54821 80-166): as the sequence (P54821 80-166 F113S) above, with S34F counted along it

Take AGCCTTTC: the binding signal in assay [1] is 9.3 upbm affinity estimate (log intensity, higher = more binding, comparable within an allelic series); in [2], 8.88 upbm affinity estimate (log intensity, higher = more binding, comparable within an allelic series).
CTAGACCC: the binding signal in assay [1] is 9.44 upbm affinity estimate (log intensity, higher = more binding, comparable within an allelic series); in [2], 9.31 upbm affinity estimate (log intensity, higher = more binding, comparable within an allelic series).
As to CCCCTTGC, the binding signal in [1] is 9.32 upbm affinity estimate (log intensity, higher = more binding, comparable within an allelic series); in [2], 9.53 upbm affinity estimate (log intensity, higher = more binding, comparable within an allelic series).
Consider CAGAACCC, for which the binding signal is 9.51 upbm affinity estimate (log intensity, higher = more binding, comparable within an allelic series) in assay [1] and 9.39 upbm affinity estimate (log intensity, higher = more binding, comparable within an allelic series) in assay [2].
AGGTCTTG: the binding signal in assay [1] was 9.4 upbm affinity estimate (log intensity, higher = more binding, comparable within an allelic series); in [2] it was 9.41 upbm affinity estimate (log intensity, higher = more binding, comparable within an allelic series).
In the case of GCTGGACC, the binding signal in assay [1] was 9.41 upbm affinity estimate (log intensity, higher = more binding, comparable within an allelic series); in assay [2] it was 9.43 upbm affinity estimate (log intensity, higher = more binding, comparable within an allelic series).
In the case of CGGATCAG, the binding signal in assay [3] was 9.26 upbm affinity estimate (log intensity, higher = more binding, comparable within an allelic series).
In the case of GGGATACC, the binding signal in assay [3] was 9.29 upbm affinity estimate (log intensity, higher = more binding, comparable within an allelic series).
Same read-out and setting: the same measure for GAGGGATC: 9.26 upbm affinity estimate (log intensity, higher = more binding, comparable within an allelic series); for GATCCCCA: 9.34 upbm affinity estimate (log intensity, higher = more binding, comparable within an allelic series); for ACCGATCG: 9.18 upbm affinity estimate (log intensity, higher = more binding, comparable within an allelic series).
As for CGATACAC, the binding signal was 11.1 upbm affinity estimate (log intensity, higher = more binding, comparable within an allelic series) in assay [4]; 11.2 upbm affinity estimate (log intensity, higher = more binding, comparable within an allelic series) in assay [5]; 11 upbm affinity estimate (log intensity, higher = more binding, comparable within an allelic series) in assay [6].
For CCGGTATC, the binding signal in assay [3] was 9.21 upbm affinity estimate (log intensity, higher = more binding, comparable within an allelic series).
In the case of AGATCCGC, in assay [3], the binding signal is 9.23 upbm affinity estimate (log intensity, higher = more binding, comparable within an allelic series).
For GCCGATAC, the binding signal in assay [3] was 9.22 upbm affinity estimate (log intensity, higher = more binding, comparable within an allelic series).
In the case of CCGATCCG, the binding signal in assay [3] was 9.19 upbm affinity estimate (log intensity, higher = more binding, comparable within an allelic series).
Still for that read-out and setting: next, GGATCCAC: 9.18 upbm affinity estimate (log intensity, higher = more binding, comparable within an allelic series); GCGATCCC: 9.24 upbm affinity estimate (log intensity, higher = more binding, comparable within an allelic series); ACTACAAT: 10.1 upbm affinity estimate (log intensity, higher = more binding, comparable within an allelic series).
Turning to CGATACGC, the binding signal in [3] was 9.24 upbm affinity estimate (log intensity, higher = more binding, comparable within an allelic series).
The same measure, in the same setting: the same measure for GCGGATCC: 9.05 upbm affinity estimate (log intensity, higher = more binding, comparable within an allelic series); for GGATCCCC: 9.23 upbm affinity estimate (log intensity, higher = more binding, comparable within an allelic series); for CAGGGATC: 9.11 upbm affinity estimate (log intensity, higher = more binding, comparable within an allelic series).
Take CCGGATCC: the binding signal in [3] was 9.14 upbm affinity estimate (log intensity, higher = more binding, comparable within an allelic series).
Turning to GCTCTTCC, the binding signal is 9.47 upbm affinity estimate (log intensity, higher = more binding, comparable within an allelic series) in [1] and 9.1 upbm affinity estimate (log intensity, higher = more binding, comparable within an allelic series) in assay [2].
With GAGGATCC, the binding signal in [3] is 9.19 upbm affinity estimate (log intensity, higher = more binding, comparable within an allelic series).
Turning to GCAAGGCC, the binding signal was 9.45 upbm affinity estimate (log intensity, higher = more binding, comparable within an allelic series) in assay [1] and 9.29 upbm affinity estimate (log intensity, higher = more binding, comparable within an allelic series) in assay [2].
In the case of GGGATCCA, the binding signal in assay [3] is 9.27 upbm affinity estimate (log intensity, higher = more binding, comparable within an allelic series).
Turning to CCGATACG, in [3], the binding signal is 9.12 upbm affinity estimate (log intensity, higher = more binding, comparable within an allelic series).
Take CTGGATCC: the binding signal in [3] is 9.18 upbm affinity estimate (log intensity, higher = more binding, comparable within an allelic series).
As to CTGATACA, the binding signal in assay [4] is 11 upbm affinity estimate (log intensity, higher = more binding, comparable within an allelic series); in assay [6] it was 11 upbm affinity estimate (log intensity, higher = more binding, comparable within an allelic series).
In the case of CATAACAC, the binding signal was 10 upbm affinity estimate (log intensity, higher = more binding, comparable within an allelic series) in assay [4]; 10.3 upbm affinity estimate (log intensity, higher = more binding, comparable within an allelic series) in assay [7]; 10.4 upbm affinity estimate (log intensity, higher = more binding, comparable within an allelic series) in [5]; 10.1 upbm affinity estimate (log intensity, higher = more binding, comparable within an allelic series) in assay [6]; 10.1 upbm affinity estimate (log intensity, higher = more binding, comparable within an allelic series) in assay [8]; 10.1 upbm affinity estimate (log intensity, higher = more binding, comparable within an allelic series) in assay [9].
Turning to GGATCCGA, in [3], the binding signal is 9.08 upbm affinity estimate (log intensity, higher = more binding, comparable within an allelic series).
Turning to CATATCAC, the binding signal in assay [4] is 11.1 upbm affinity estimate (log intensity, higher = more binding, comparable within an allelic series); in [7], 11.1 upbm affinity estimate (log intensity, higher = more binding, comparable within an allelic series); in assay [6], 11 upbm affinity estimate (log intensity, higher = more binding, comparable within an allelic series); in assay [10] it was 10.9 upbm affinity estimate (log intensity, higher = more binding, comparable within an allelic series).
In the case of GATACGCC, in assay [3], the binding signal is 9.27 upbm affinity estimate (log intensity, higher = more binding, comparable within an allelic series).
On the same count and under the same terms, the same measure for CGATACCG: 9.14 upbm affinity estimate (log intensity, higher = more binding, comparable within an allelic series); for CCGGATCG: 9.19 upbm affinity estimate (log intensity, higher = more binding, comparable within an allelic series); for CCCCTATC: 9.29 upbm affinity estimate (log intensity, higher = more binding, comparable within an allelic series).
On the same count and under the same terms, the same measure for CCGTATCC: 9.24 upbm affinity estimate (log intensity, higher = more binding, comparable within an allelic series).
As to GCGATACC, the binding signal is 11 upbm affinity estimate (log intensity, higher = more binding, comparable within an allelic series) in assay [4]; 9.27 upbm affinity estimate (log intensity, higher = more binding, comparable within an allelic series) in assay [3]; 10.3 upbm affinity estimate (log intensity, higher = more binding, comparable within an allelic series) in assay [11]; 11.1 upbm affinity estimate (log intensity, higher = more binding, comparable within an allelic series) in assay [5].

For the origin of these results see PMC11006913.
